The values that follow come from the supplement of paper PMC12297408.

A number with no mark means an inactive call.

This test has as its system Plasmodium falciparum NF54/iGP1_RE9H ulg8 stage V gametocytes. Kind of test: gametocyte viability (luciferase signal relative to DMSO control) (% of DMSO control); higher = less gametocytocidal activity, active = 50 or less. As to conditions: exposure time: 72 h. An outline of the steps:
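Gametocyte viability is reported relative to the average of DMSO vehicle wells on the same plate. The assay used day-12 stage V NF54/iGP1_RE9Hulg8 gametocytes at ~2.5% gametocytemia and 3% hematocrit, in 0.5% Albumax II medium, added to 96-well plates of compounds spotted in nanolitre volumes for final 10 µM or 1 µM, one well each. After 72 h at 37 °C, 90 µl was mixed with 10 µl D-luciferin (30 mg/ml), and luminescence was recorded with an IVIS Lumina II.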

As for `OC[C@H]1O[C@@H](n2cnc3cc(Cl)c(Cl)cc32)[C@H](O)[C@@H]1O` [5,6-dichloro-1-β-D-ribofuranosylbenzimidazole], the gametocyte viability was 112 (concentration: 1 µM) and 119 (concentration: 10 µM).

With `CN[C@@H]1C[C@H]2O[C@@](C)([C@@H]1OC)n1c3ccccc3c3c4c(c5c6ccccc6n2c5c31)C(=O)NC4` [Staurosporine], the gametocyte viability runs as follows: (concentration: 1 µM) 110; (concentration: 10 µM) 27.1 (active).

Take `Cc1ccccc1-n1c(Cn2cnc3c(N)ncnc32)nc2cccc(C)c2c1=O`: the gametocyte viability is 101 (concentration: 1 µM) and 96.9 (concentration: 10 µM).

For `N#C/C(=C\c1ccc(O)c(O)c1)C(N)=S`, the gametocyte viability is, setting by setting: (concentration: 1 µM) 101; (concentration: 10 µM) 101.

Take `N#CC(C#N)=Cc1cc(O)c(O)c(O)c1`: the gametocyte viability (concentration: 1 µM) is 104 and the gametocyte viability (concentration: 10 µM) is 97.9.

Take `C/C(O)=C(\C#N)C(=O)Nc1cc(Br)ccc1Br`: the gametocyte viability is, setting by setting: (concentration: 1 µM) 110; (concentration: 10 µM) 101.

With `N#CC(C#N)=Cc1ccc([N+](=O)[O-])c(O)c1`, the gametocyte viability runs as follows: (concentration: 1 µM) 107; (concentration: 10 µM) 102.

Consider `CCN1CCN(C(=O)Cc2ccc(Nc3ncc(F)c(Nc4ccc(C(=O)Nc5ccccc5Cl)cc4)n3)cc2)CC1` [Aurora A Inhibitor I], for which the gametocyte viability was 110 (concentration: 1 µM) and 82.7 (concentration: 10 µM).

As to `CC(=O)c1c(O)c(C)c(O)c(Cc2c(O)c3c(c(C(=O)/C=C/c4ccccc4)c2O)OC(C)(C)C=C3)c1O` [Rottlerin], the gametocyte viability is, setting by setting: (concentration: 1 µM) 100; (concentration: 10 µM) 96.9.

In the case of `COC[C@H]1OC(=O)c2coc3c2[C@@]1(C)C1=C(C3=O)[C@@H]2CCC(=O)[C@@]2(C)C[C@H]1OC(C)=O` [Wortmannin], the gametocyte viability is 91.8 (concentration: 1 µM) and 89.3 (concentration: 10 µM).

As to `Cc1ccccc1-n1c(Cn2ncc3c(N)ncnc32)nc2cccc(C)c2c1=O`, the gametocyte viability is 94.7 (concentration: 1 µM) and 104 (concentration: 10 µM).

Regarding `N#CC(C#N)=Cc1ccc(O)c(O)c1`, the gametocyte viability is, setting by setting: (concentration: 1 µM) 99; (concentration: 10 µM) 104.

On to `CC(C)(C)c1cc(C=C(C#N)C#N)cc(C(C)(C)C)c1O`, for which the gametocyte viability by setting is: (concentration: 1 µM) 101; (concentration: 10 µM) 110.

As for `N#CC(C#N)=Cc1cc(O)c(O)c([N+](=O)[O-])c1`, the gametocyte viability was 103 (concentration: 1 µM) and 101 (concentration: 10 µM).

`CC1=C(O)C(=O)[C@@H]2O[C@@H]2C1=O` [Terreic acid]: the gametocyte viability is 98.4 (concentration: 1 µM) and 64.8 (concentration: 10 µM).

`Cn1cc(C2=C(c3cn(C4CCN(Cc5ccccn5)CC4)c4ccccc34)C(=O)NC2=O)c2ccccc21`: the gametocyte viability reads like this: (concentration: 1 µM) 100; (concentration: 10 µM) 109.

`O=c1[nH]c2ccc(Cl)cc2c(N[C@@H]2CN3CCC2CC3)c1-c1nc2ccccc2[nH]1`: the gametocyte viability (concentration: 1 µM) was 112 and the gametocyte viability (concentration: 10 µM) was 120.
